Measured values reported in PubChem BioAssay (EPA / NIEHS).
Values joined by “and” are separate entries in the source; they are usually repeats but may differ in a detail not shown here. Equal values may be shown once. Records with an inconclusive call do not appear. Where a structure was tested more than once in an assay, its records may differ in their call. Active and inactive are the calls of the source. How the source made its calls: active means hit-call score of the fitted dose curve at least 0.9, where 1 is the maximum; inconclusive means response in the unintended direction; inactive means score below 0.9.

Key:
[1] = TOX21_p53_BLA_p2_viability: Viability Assessment in the Tox21 HCT-116 p53 Agonism Beta-lactamase Assay, Phase 2 (AID 2283591);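 further: actives lower the ATP signal meaning cytotoxicity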
Procedure, shortened: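 Cytotoxicity readout: CellTiter-Glo ATP luminescence, 30 min at room temperature, after the beta-lactamase read. Cells were HCT116 exposed 16 h at 37C to compounds pin-transferred at 217-fold dilution from DMSO stocks.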

[2] = biological target: Cellular tumor antigen p53 (Homo sapiens) (UniProt P04637); assay: TOX21_p53_BLA_p2_ratio: Tox21 HCT-116 p53 Agonism Beta-lactamase Assay, Ratio, Phase 2 (AID 2283592)
Chain of Cellular tumor antigen p53 (Homo sapiens) (P04637 whole entry, looked up): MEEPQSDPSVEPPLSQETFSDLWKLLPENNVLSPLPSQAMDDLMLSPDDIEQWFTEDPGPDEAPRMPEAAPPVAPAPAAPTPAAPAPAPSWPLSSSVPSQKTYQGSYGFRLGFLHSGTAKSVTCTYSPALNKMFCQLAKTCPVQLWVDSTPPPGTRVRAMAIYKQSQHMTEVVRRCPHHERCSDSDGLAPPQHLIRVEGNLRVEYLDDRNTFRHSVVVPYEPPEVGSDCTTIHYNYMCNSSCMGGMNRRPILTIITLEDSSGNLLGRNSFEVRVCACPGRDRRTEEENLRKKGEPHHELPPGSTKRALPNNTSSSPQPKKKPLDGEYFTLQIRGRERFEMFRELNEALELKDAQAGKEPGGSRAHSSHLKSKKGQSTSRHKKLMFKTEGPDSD
Procedure, shortened: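 An inducible beta-lactamase reporter in HCT116 cells signals p53 pathway activation. After 16 h chemical exposure at 37C, cells load CCF4-AM substrate for 2 h at room temperature; activity is the cleaved/uncleaved emission ratio relative to DMSO.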

[3] = TOX21_p53_BLA_p3_viability: Viability Assessment in the Tox21 HCT-116 p53 Agonism Beta-lactamase Assay, Phase 3 (AID 2283593);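 further: cells exposed to compound for 16 h before reading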
Procedure, shortened: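 Cellular ATP was quantified by CellTiter-Glo luminescence, read after 30 min at room temperature. Beforehand, HCT116 cells (4000/well) received compound 5 h post-seeding, 217-fold diluted from DMSO, then incubated 16 h at 37C.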

[4] = biological target: Cellular tumor antigen p53 (Homo sapiens) (UniProt P04637); assay: TOX21_p53_BLA_p3_ratio: Tox21 HCT-116 p53 Agonism Beta-lactamase Assay, Ratio, Phase 3 (AID 2283596)
Procedure, shortened: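 HCT116 p53-bla cells (4000/well) given compound in DMSO (217-fold dilution) after 5 h, incubated 16 h at 37C. CCF4-AM substrate 2 h at room temperature; 460/530 nm emission ratio, gain fitted against DMSO.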

[5] = TOX21_p53_BLA_p4_viability: Viability Assessment in the Tox21 HCT-116 p53 Agonism Beta-lactamase Assay, Phase 4 (AID 2283597);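 further: hits lower the luminescence signal meaning cytotoxicity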
Procedure, shortened: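 Compound exposure of HCT116 cells lasts 16 h at 37C, 5% CO2, with DMSO stocks diluted 217-fold. Cellular ATP is then quantified by CellTiter-Glo luminescence after 30 min at room temperature.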

[6] = biological target: Cellular tumor antigen p53 (Homo sapiens) (UniProt P04637); assay: TOX21_p53_BLA_p5_ratio: Tox21 HCT-116 p53 Agonism Beta-lactamase Assay, Ratio, Phase 5 (AID 2283599)
Procedure, shortened: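 Beta-lactamase reporter ratio (blue 460 nm over green 530 nm, 405 nm excitation) after 2 h CCF4-AM loading, in HCT-116 cells exposed 16 h at 37 C to compounds pinned at 217-fold dilution. Increases relative to DMSO baseline scored.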

[7] = TOX21_p53_BLA_p5_viability: Viability Assessment in the Tox21 HCT-116 p53 Agonism Beta-lactamase Assay, Phase 5 (AID 2283600)
Procedure, shortened: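 Counter-readout for cytotoxicity: ATP-dependent luminescence from CellTiter-Glo, read in the beta-lactamase wells after 30 min at RT, following a 16 h compound exposure at 37C.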

[8] = biological target: Cellular tumor antigen p53 (Homo sapiens) (UniProt P04637); assay: TOX21_p53_BLA_p4_ratio: Tox21 HCT-116 p53 Agonism Beta-lactamase Assay, Ratio, Phase 4 (AID 2283601)
Procedure, shortened: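 Signal is the blue/green (460nm/530nm) ratio of cleaved versus uncleaved CCF4-AM substrate, read after 2 h substrate loading. Cells were HCT116 carrying the p53-responsive beta-lactamase reporter, dosed 16 h at 37C, 5% CO2; CellTiter-Glo measured in parallel.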

SMILES	outcome [1]	outcome [2]	outcome [3]	outcome [4]	outcome [5]	outcome [6]	outcome [7]	outcome [8]	AC50 [3]	AC50 [4]	AC50 [1]	AC50 [2]	AC50 [5]	AC50 [6]	AC50 [7]	AC50 [8]
Cc1ccccc1	inactive	inactive	inactive	inactive	inactive	inactive	inactive	inactive	–	–	–	–	–	–	–	–
CCC[CH2][Sn]([CH2]CCC)([O]C(C)=O)[O]C(C)=O	inactive	inactive	–	–	inactive	inactive	inactive	inactive	17.7 µM (active)	32.2 µM (active)	–	–	–	–	–	–
ClC(Br)Br	inactive	inactive	inactive	inactive	inactive	inactive	inactive	inactive	–	–	–	–	–	–	–	–
CN1C[C@@H](NS(=O)(=O)N(C)C)C[C@@H]2c3cccc4c3c(cn4C)C[C@H]21	inactive	inactive	inactive	inactive	inactive	inactive	inactive	inactive	–	–	–	–	–	–	–	–
CC(=O)[O][Sn]([c]1ccccc1)([c]1ccccc1)[c]1ccccc1	–	–	–	–	–	–	–	–	2.87 µM (active)	17.7 µM (active)	2.52 µM (active)	6.42 µM (active)	2.42 µM (active)	18.4 µM (active)	11.2 µM (active)	8.98 µM (active)
F/C(COc1ccc2c(c1)[nH]c1ccccc12)=C1/CN2CCC1CC2	inactive	inactive	inactive	inactive	–	inactive	inactive	inactive	–	–	–	–	27.3 µM (active)	–	–	–
COc1ccc(Cc2nccc3cc(OC)c(OC)cc23)cc1OC	inactive	inactive	inactive	inactive	inactive	inactive	inactive	inactive	–	–	–	–	–	–	–	–
[Cl][Hg][c]1ccccc1	–	–	–	–	–	–	–	–	2.88 µM (active)	8.93 µM (active)	0.576 µM (active)	0.553 µM (active)	0.624 µM (active)	10.9 µM (active)	2.95 µM (active)	0.672 µM (active)
CC(=O)C=Cc1ccc2c(c1)OCO2	inactive	–	inactive	–	inactive	–	inactive	–	–	62.8 µM (active)	–	18.1 µM (active)	–	71 µM (active)	–	51.2 µM (active)
O=C(O)c1nn(Cc2ccc(Cl)cc2Cl)c2ccccc12	inactive	inactive	inactive	inactive	inactive	inactive	inactive	inactive	–	–	–	–	–	–	–	81.2 µM (active)
CC(=O)C(Cl)Cl	inactive	inactive	inactive	inactive	inactive	inactive	inactive	inactive	–	–	–	–	–	–	–	–
Fc1ccc(C(OCCN2CCN(CCCc3ccccc3)CC2)c2ccc(F)cc2)cc1	–	–	–	–	–	–	–	–	31 µM (active)	24.9 µM (active)	33 µM (active)	33.7 µM (active)	25.1 µM (active)	40.4 µM (active)	38.4 µM (active)	39 µM (active)
O=P1(N(CCCl)CCCl)NC(OO)CCO1 (stereo not given)	inactive	inactive	inactive	inactive	inactive	inactive	inactive	inactive	–	–	–	–	–	–	–	–
CCCCCCC[CH2][Sn]([Cl])([Cl])[CH2]CCCCCCC	–	–	–	–	–	inactive	inactive	inactive	57.1 µM (active)	21.2 µM (active)	66.6 µM (active)	67 µM (active)	36.5 µM (active)	–	–	–
NCC(O)c1cccc(O)c1 (stereo not given)	inactive	inactive	inactive	inactive	inactive	inactive	inactive	inactive	–	–	–	–	–	–	–	–
CN(C)c1ccc(N)cc1	inactive	–	inactive	inactive	inactive	inactive	inactive	inactive	–	–	–	72 µM (active)	–	–	–	–
Oc1ccc2[nH]cc(CCCCN3CC=C(c4ccccc4)CC3)c2c1	inactive	inactive	inactive	inactive	inactive	inactive	inactive	inactive	–	–	–	–	–	–	–	–
C1CN(P2(N3CC3)=NP(N3CC3)(N3CC3)=NP(N3CC3)(N3CC3)=N2)CCO1 (stereo not given)	inactive	inactive	inactive	–	inactive	inactive	inactive	inactive	–	23 µM (active)	–	–	–	–	–	–
O=Cc1ccccc1	inactive	inactive	inactive	inactive	inactive	inactive	inactive	inactive	–	–	–	–	–	–	–	–
O=C(O)c1ccccn1	inactive	inactive	inactive	inactive	inactive	inactive	inactive	inactive	–	–	–	–	–	–	–	–
OC(O)C(Cl)(Cl)Cl	inactive	inactive	inactive	inactive	inactive	inactive	inactive	inactive	–	–	–	–	–	–	–	–
CCCCCCCCCCCC[N+](C)(C)CCOc1ccccc1	–	–	–	–	–	–	–	–	53 µM (active) and 22.3 µM (active)	84.4 µM (active) and 43.8 µM (active)	28.1 µM (active) and 30.3 µM (active)	33.3 µM (active) and 40.8 µM (active)	37.5 µM (active) and 16.3 µM (active)	85.4 µM (active) and 44.8 µM (active)	54.3 µM (active) and 33.6 µM (active)	36.1 µM (active)
COC(COC(N)=O)C1=C(N2CC2)C(=O)C(C)=C(N2CC2)C1=O (stereo not given)	inactive	–	–	–	inactive	–	–	–	18.2 µM (active)	0.121 µM (active)	–	6.58 µM (active)	–	0.219 µM (active)	36.3 µM (active)	17.2 µM (active)
